The text below walks through data of PubChem BioAssay (NCATS).

Where “and” joins values, the source holds several entries; their conditions need not be identical. Equal values may be shown once. Records with an inconclusive call do not appear. Calls of active or inactive are those of the source. Unless noted, the call rests on the fitted dose curve; in most records, active means well fitted curve in the direction sought with a large enough effect; inconclusive means small, poorly fitted or top-dose-only effect, or another doubt; inactive means no such curve, though single readings can be large; an effect the other way counts as inactive or inconclusive.

Experiment [1] has as its target Alpha-galactosidase A (Homo sapiens) (UniProt P06280). Description: Counterscreen for Glucocerebrosidase Inhibitors: qHTS Assay for Human alpha-Galactosidase at pH 4.5 (AID 992). Further: 0% is about no effect. In short, it runs like this:
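Steps: enzyme (2 nM final), then compound across 0.7 nM to 77 uM, then 80 uM fluorogenic galactopyranoside substrate; incubate 20 min at room temperature; quench at pH 10; measure fluorescence at 365/440 nm.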
On the technique in general: Counterscreens check selectivity or assay interference.

Experiment [2] has as its target alpha-glucosidase (Oryza sativa, rice) (UniProt Q653V4). Description: Counterscreen for Glucocerebrosidase Inhibitors: qHTS Assay for Rice alpha-Glucosidase at pH 5.0 (AID 997).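 Further: 0% = full activity with enzyme and -100% = basal without enzyme.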 An outline of the steps:
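Endpoint fluorogenic assay at pH 5.0: compounds (0.7 nM to 77 uM) titrated against 4 nM rice enzyme and 400 uM 4-MU-alpha-glucoside for 20 min at room temperature; NaOH/glycine stop, read ex 365/em 440 nm, Hill-fitted AC50.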

Experiment [3] is described as follows: Validation of Assay for Modulators of Lamin A Splicing (AID 1459; active means well fitted curve in the direction sought with a large enough effect in the signal ratio; the % refers to the signal ratio;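 further: cells exposed to compound for two days before reading; 0% is about no effect; ratio rise marks activators and ratio drop marks inhibitors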). In short, it runs like this:
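Splicing correction is reported by an EGFP-containing lamin A minigene in stably transfected S3 HeLa cells, while DsRed2 controls for viability and nonspecific signal. Cells are exposed to compounds for 48 hrs before the GFP over RFP ratio is taken.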

The target of experiment [4] is DNA repair nuclease/redox regulator APEX1 (Homo sapiens) (UniProt P27695). Kind of experiment: qHTS Validation Assay for Inhibitors of the Human Apurinic/apyrimidinic Endonuclease 1 (APE1) (AID 1705;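 further: TAMRA fluorescence gain over two minutes as APE1 cuts a quenched THF abasic duplex; on the % scale 0 is the no-effect control and ±100 the full control effect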). In short, it runs like this: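 Endonuclease activity of human APE1 is followed as dequenching when the enzyme incises a tetrahydrofuran abasic site in a short duplex labelled 5'-TAMRA/3'-BHQ-2 (50 nM final), after 15 min enzyme–compound preincubation at room temperature.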
A general note: In qHTS, concentration-response curves come from the screen itself.

Experiment [5] in a line: Counterscreen for APE1 Inhibitors: Fluorescent Dye Displacement Validation Assay (AID 1707).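 Further: plate controls were ThO with dsDNA and no compound for no effect and ThO without dsDNA for full effect.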 In short, it runs like this:
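Reaction mixture of 250 nM Thiazole Orange and 50 nM double-stranded abasic-site DNA was dispensed, compounds were pin-transferred, and fluorescence was read at endpoint (480 nm ex, 540 nm em). Reduced fluorescence indicated dye displacement by DNA binding.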

For experiment [6], the target named is Endonuclease 4 (Escherichia coli (strain K12)) (UniProt P0A6C1). Kind of experiment: Counterscreen for APE1 Inhibitors: qHTS Validation Assay for Inhibitors of Endonuclease IV (AID 1708). Further: on the % scale 0 is the no-effect control and ±100 the full control effect. An outline of the steps:
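The reaction buffer contained 50 mM Tris-HCl pH 7.5, 50 mM NaCl, 2 mM MgCl2, 1 mM DTT and 0.01% Tween-20. Incision of a 50 nM fluorophore/quencher THF substrate by 2 nM enzyme was measured kinetically.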

The nature of experiment [7]: qHTS for differential inhibitors of proliferation of Plasmodium falciparum line 3D7 (AID 1876). Further: potency means the concentration at half of the fitted maximal effect. The following applies: P. falciparum 3D7 proliferation inhibition.
Experiment [8] is described as follows: qHTS for differential inhibitors of proliferation of Plasmodium falciparum line Dd2 (AID 1882).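 Further: compound exposure of 72 h on infected erythrocytes; plate controls were DMSO vehicle for no effect and 0.29 µM artemisinin for full effect; nearly all actives have a fitted effect of over 65% in size.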 In short, it runs like this: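 RBC culture, 0.3% parasitemia / 2.5% Hct final; cpd added by pin tool in DMSO; 72 h, 37 C, 5% CO2; lysis buffer + SYBR Green I, o/n RT dark; FI 485/535; norm. to artemisinin 0.29 uM and DMSO.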
The nature of experiment [9]: qHTS for differential inhibitors of proliferation of Plasmodium falciparum line W2 (AID 1883).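 Further: potency means the concentration at half of the fitted maximal effect; parasites grown with compound for 72 h before lysis and staining.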 The following applies: Plasmodium falciparum W2 proliferation inhibition.
Experiment [10] is described as follows: Cell Viability - LYMP2-014 (AID 983).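 Further: cells exposed to compound for 24 h at 37 °C; nearly all actives have a fitted effect of over 50% in size.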 Further: potency means the concentration at half of the fitted maximal effect. An outline of the steps: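 Quantitative HTS in lymphoblastoid cells: 24 hr compound exposure, then CellTiter-Glo ATP luminescence. Positive control was tetraoctylammonium bromide, 6.4pM to 92 uM.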
The nature of experiment [11]: Cell Viability - LYMP2-016 (AID 984).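 Further: cells exposed to compound for 24 hours at 37 °C; nearly all actives have a fitted effect of over 55% in size.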 Further: potency means the concentration at half of the fitted maximal effect. An outline of the steps:
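Acute toxicity in a Coriell human lymphoblastoid line is scored as loss of intracellular ATP over 24 h of treatment in complete medium. CellTiter-Glo signal is fitted across concentrations with the Hill equation to give AC50.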

Experiment [12] can be described thus: Cell Viability - LYMP2-018 (AID 985). Further: nearly all actives have a fitted effect of over 50% in size. Further: potency means the concentration at half of the fitted maximal effect. An outline of the steps: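 In this qHTS viability assay, cells are treated for 24 hr and cellular ATP is quantified by luciferase-based luminescence, with tetraoctylammonium bromide as positive control.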
Experiment [13] in a line: Cell Viability - LYMP2-026 (AID 989).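 Further: cells exposed to compound for 24 h at 37 °C; nearly all actives have a fitted effect of over 50% in size.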 Further: potency means the concentration at half of the fitted maximal effect. An outline of the steps: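 Acute toxicity screen in complete culture medium, with 24 hr compound exposure at 37 C. Viability read as cellular ATP via luciferase reaction, with tetraoctylammonium bromide (6.4pM to 92 uM) as positive control.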
A short description of experiment [14]: qHTS Assay for Lipid Storage Modulators (AID 1519; calls by dose curve; on activity change, negative = inhibition: on the % scale 0 is the no-effect control and ±100 the full control effect). To be noted: Drosophila S3 cells, BODIPY lipid droplet/cell ratio, laser cytometry, cells loaded with oleic acid. An outline of the steps: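 Cells seeded at 5,000 per well were treated with compounds over a concentration series and loaded with oleic acid (400 uM, as added). Lipid droplet fluorescence (488 nm excitation, 500-530 nm channel) was read by laser-scanning cytometry and normalized to 20 uM Triacsin C.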

Experiment [15] is described as follows: Cell Viability - LYMP2-012 (AID 982).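 Further: cellular ATP by luciferase luminescence where a drop means cytotoxicity; cells exposed to compound for one day before reading; nearly all actives have a fitted effect of over 55% in size.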 Further: potency means the concentration at half of the fitted maximal effect.
A short description of experiment [16]: Cell Viability - LYMP2-020 (AID 986).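 Further: cells exposed to compound for 24 h at 37 °C; nearly all actives have a fitted effect of over 55% in size.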 Further: potency means the concentration at half of the fitted maximal effect. An outline of the steps: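 Cells at 2500 per well receive a 24 hr compound exposure at 37 C. Viability is measured as ATP-dependent luciferase luminescence, with AC50 modeled from qHTS concentration-response curves.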
Experiment [17] can be described thus: Cell Viability - LYMP2-022 (AID 987). Further: nearly all actives have a fitted effect of over 55% in size. Further: potency means the concentration at half of the fitted maximal effect. An outline of the steps:
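In this qHTS cytotoxicity screen, compound titrations were incubated 24 hr at 37 C with human lymphoblastoid cells in complete medium. Luciferase-based ATP luminescence provided the viability signal.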

Experiment [18] is described as follows: Cell Viability - LYMP2-024 (AID 988). Further: nearly all actives have a fitted effect of over 60% in size. Further: potency means the concentration at half of the fitted maximal effect. In short, it runs like this:
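Cells at 2500 per well received compound for 24 hr after a 5 hr settling period. Viability was scored by CellTiter-Glo luminescence, with AC50 from Hill fits.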

A short description of experiment [19]: Cell Viability - LYMP1-002 - Assay at 40 hr (AID 994).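 Further: 0% = DMSO only and full inhibition = 92 µM tetraoctylammonium bromide; nearly all actives have a fitted effect of over 60% in size.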 In short, it runs like this:
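Concentration-dependent ATP loss after 40 hr treatment at 37 C defined toxicity; AC50 values were obtained by fitting the standard Hill equation.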

The nature of experiment [20]: qHTS Assay for Identification of Small Molecule Inducers of Hypoxia Response (AID 2120; active means well fitted curve in the direction sought with a large enough effect in the signal ratio, with a control signal flat, not every such curve was filed as active; the % refers to the signal ratio; further: 0% is about no effect). An outline of the steps: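 HRE-bla ME-180, 2500 cells/well, 0.5% dialyzed FBS medium; cpd titration, 17 h 37 degrees C; CCF4 2.5 h RT; Ex 405, Em 460/530 ratio -> %Activity, AC50.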
Where [21] appears, read: measured here: cell count channel max response.
Where [22] appears, read: measured here: lipid channel max response.

Sequence of DNA repair nuclease/redox regulator APEX1 (Homo sapiens) (P27695 whole entry, looked up): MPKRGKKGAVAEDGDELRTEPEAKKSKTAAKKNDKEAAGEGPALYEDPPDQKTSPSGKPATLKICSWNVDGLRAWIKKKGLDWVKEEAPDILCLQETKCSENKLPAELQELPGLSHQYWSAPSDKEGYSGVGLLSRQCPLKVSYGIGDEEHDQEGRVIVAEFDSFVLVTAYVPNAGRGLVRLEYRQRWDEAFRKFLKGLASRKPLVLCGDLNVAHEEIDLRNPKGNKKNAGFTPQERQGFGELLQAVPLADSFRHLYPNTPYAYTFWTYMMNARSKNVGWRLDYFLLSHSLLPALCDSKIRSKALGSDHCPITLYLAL
Sequence of Alpha-galactosidase A (Homo sapiens) (P06280 whole entry, looked up): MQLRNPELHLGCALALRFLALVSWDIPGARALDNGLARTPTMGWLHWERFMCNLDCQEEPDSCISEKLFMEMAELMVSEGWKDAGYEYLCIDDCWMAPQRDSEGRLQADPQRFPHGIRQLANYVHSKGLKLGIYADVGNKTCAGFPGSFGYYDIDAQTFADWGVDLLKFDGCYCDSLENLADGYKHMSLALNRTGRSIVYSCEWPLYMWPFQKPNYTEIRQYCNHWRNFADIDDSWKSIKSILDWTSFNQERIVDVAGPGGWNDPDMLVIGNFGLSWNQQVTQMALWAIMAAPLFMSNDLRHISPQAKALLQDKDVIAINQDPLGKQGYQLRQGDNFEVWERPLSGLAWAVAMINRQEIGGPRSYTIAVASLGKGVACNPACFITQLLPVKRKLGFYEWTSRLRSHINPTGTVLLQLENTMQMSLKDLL

For `CC[N+](C)(C)Cc1ccccc1Br`, the molecule was called inactive in experiment [1], in experiment [2], in experiment [3], in [4], in experiment [5] and in [6]. In addition, in [8], the outcome was inactive. Moreover, the Potency in [7] is 14.1 µM (active); in experiment [9] it was 11.2 µM (active).
As to `CN1Cc2c(N)cccc2C(c2ccccc2)C1` (stereo not drawn), the call in experiment [3] and in [4] was inactive.
Turning to `CCOc1ccc2c(c1)C(C)=CC(C)(C)N2`, the Potency result in [10], in experiment [11], in experiment [12] and in experiment [13] was “inactive” in each case. In experiment [14] (at 25.7 µM (top of the series)), the activity change, negative = inhibition is -15.7% (inactive). Further, the max response is -17.3% in [14] (setting [21]) and -29.2% in experiment [14] (setting [22]).
For the molecule `CCOC(C)=O`, the Potency result in [15], in experiment [10], in experiment [11], in [12], in [16] and in [17] was “inactive” each time. Besides, the Potency result in experiment [18], in experiment [13] and in experiment [19] was “inactive” each time. Further, the outcome in experiment [20] was inactive.
On to `COc1ccc(CCNC[C@H](O)c2ccc(O)cc2)cc1OC`, for which the call in experiment [1] and in experiment [2] was inactive.
Regarding `Nc1ccn([C@H]2CS[C@@H](CO)O2)c(=O)n1`, the Potency entry in [15], in [10], in [11], in experiment [12], in experiment [16] and in experiment [17] was “inactive” in each case. The Potency entry in experiment [18], in experiment [13] and in experiment [19] was “inactive” throughout. In experiment [20], the molecule was classed as inactive.
Turning to `O=CCCCC=O`, the Potency was 15.8 µM (active) in experiment [15]; 25.1 µM (active) in experiment [10]; 25.1 µM (active) in experiment [11]; 20 µM (active) in experiment [12]; 15.8 µM (active) in experiment [16]; 10 µM (active) in experiment [17]. Further, the Potency in experiment [18] is 12.6 µM (active); in experiment [13], 25.1 µM (active). The Potency entry in [19] is “inactive”.
For `Nc1c(Br)cc(Br)cc1CNC1CCC(O)CC1` (stereo not drawn), the values for the activity change, negative = inhibition in experiment [14] (at 25.7 µM (top of the series)) and in [14] (at 57.5 µM (top of the series)) were -1.33% (inactive) and 7.29% (inactive), respectively. Further, the max response in experiment [14] (setting [21]) was -4.61% and 6.29%; in experiment [14] (setting [22]), -3.94% and 15.7%.
Consider `CC1=C2[C@@H]([C@H](C)CC[C@H]2/C=C(\C)C(=O)O)[C@H](O)C1`, for which the Potency result in experiment [15], in [10], in [11], in experiment [12], in experiment [16] and in experiment [17] was “inactive” each time. Also, the Potency entry in experiment [18], in experiment [13] and in experiment [19] was “inactive” in each case. Moreover, the call in experiment [20] was inactive.
On to `CCCCCCCC/C=C\CCCCCCCC(=O)O`, for which the Potency result in experiment [15], in experiment [10], in [11], in experiment [12], in experiment [16] and in experiment [17] was “inactive” throughout. The Potency result in [18], in experiment [13] and in [19] was “inactive” each time. Moreover, the outcome in experiment [20] was inactive.
`CC(O)CO` (stereo not drawn): the Potency entry in experiment [15], in [10], in experiment [11], in experiment [12], in experiment [16] and in experiment [17] was “inactive” each time. Further, the Potency entry in experiment [18], in [13] and in experiment [19] was “inactive” in each case. Besides, the call in [20] was inactive.
